Results reported in PubChem BioAssay (NCATS).
Results filed as inconclusive are left out. Unmarked numbers belong to inactive results. Activity calls are given as the source filed them. The call rests on the fitted dose curve; in most records, active means well fitted inhibition curve with a large enough effect; inconclusive means small, poorly fitted or top-dose-only effect; inactive means no such curve, though single readings can be large or run the other way. Non-standard residues stand in square brackets, D forms with d. Residues, ends and D or L forms follow the SMILES beside them. *: point of attachment. Sta = CC(C)C[C@H](N)[C@@H](O)CC(=O)O; Isovaleryl = CC(C)CC(=O)*

test: BET inhibitor-based combinations targeting novel dependencies in MECOM-rearranged (r) AML: SET-2 cell line (AID 2202231); settings: SET-2 AML cells viability, CellTiter-Glo luminescence, 48 h; viability: hits give low values, series mostly up to about 46 µM; further: nearly all actives have a fitted effect of over 35% in size
From the text: Ecotropic viral insertion site 1 (EVI1) is located on chromosome 3q26.2 as part of the MECOM (MDS and EVI1 complex) locus. Under normal hematopoiesis, EVI1 is a regulator of hematopoietic stem cell maintenance and self-renewal and EVI1 levels decrease as the cells differentiate. In approximately 5-10% of de novo acute myeloid leukemia (AML) EVI1 is aberrantly expressed, including Chromosomal inv(3)(q21;q26.2) or t(3;3)(q21;q26.2) alterations (MECOM-r) that account for about 50% of AML with EVI1 overexpression 31. AMLs with high levels of EVI1 have a poor prognosis and an overall survival time averaging between 10-14 months. EVI1 overexpression confers resistance in leukemia cells, highlighting the need to develop new targeted therapies for EVI1 overexpressing AMLs.
Here, we performed an unbiased chemical drug screening by evaluating the single agent activity of a collection of 2,480 oncology-focused, approved and investigational drugs (NCATS Mechanism Interrogation Plates, MIPE v5.0) against a panel of seven AML cell lines. These included four MECOM-r cell-lines (AML-191, AML-194, UCSD-AML1 and HNT-34) and three non-MECOM-r AMLs (MV4-11, OCI-AML3 and SET-2). Exploiting the mechanistic redundancy built in the library, we identified target-level sensitivities in MECOM-r AML cells and relative activity as compared to other AML subtypes.
A collection of 2480 mechanistically annotated dugs (MIPE v5.0) was used to screen four 3q26.2 rearranged AML cell lines and three non-3q26.2 rearranged AML cell lines. This library purposely exploits redundancy by including multiple inhibitors of key onco-targets, while simultaneously encompassing mechanistic diversity, targeting more than 800 distinct mechanisms of action. Briefly, cells were seeded in 5 uL of growth media using a Multidrop Combi dispenser into 1536 well white polystyrene tissue culture treated plates (Corning) at a density of 500cells/well. For each cell-line, for each of the 2480 drugs in MIPE v5.0 library, an 11-point dose curve was generated via a 1536 pin-tool. Plates were incubated for 48 hr at standard incubator conditions, covered by a stainless steel gasketed lid to prevent evaporation. Cell viability was determined by luminescence based, Cell Titer Glo assay (Promega). In detail, 3 uL of Cell Titer Glo were added to each well and plates were incubated at room temperature for 15 min with a stainless-steel lid in place. Luminescence readings were taken using a Viewlux (PerkinElmer) with a 2 s exposure time per plate. Compound dose-response curves were normalized to DMSO and empty well controls on each plate. Quantitative drug activity data from dose-response curves was determined utilizing area Under the Curve (AUC) and Z-transformed AUC (Z-AUC, a mean-centering transformation applied to each individual cell-line screened).
Potency means the concentration at half of the fitted maximal effect.

Question: For `Fc1ccc(CNc2ncnc3ccc(F)cc23)cc1`, which Potency is on record?
Answer: Its Potency is 2.63 µM (active).

Question: Which Potency does the source give for `CCOC(=O)O[C@]1(C(=O)OCCl)CC[C@H]2[C@@H]3CCC4=CC(=O)C=C[C@]4(C)[C@H]3[C@@H](O)C[C@@]21C` here?
Answer: Its Potency is 1.05 µM (active).

Question: With `CC(C)Oc1ccc2c(=O)c(-c3ccccc3)coc2c1` as the compound, how does the viability read?
Answer: The viability was 108%.

Question: For `CCCCCNC(=O)N1CCC(CN(Cc2ccc(Cl)cc2)Cc2ccc([N+](=O)[O-])s2)C1` (stereo not given), which Potency is on record?
Answer: Its Potency is 20.9 µM (active).

Question: For `CC[C@H](NC(C)C)[C@H](O)c1ccc(O)c2[nH]c(=O)ccc12`, which viability is on record?
Answer: Its viability is 117%.

Question: With `COc1c(N2C[C@@H]3CCCN[C@H]3C2)c(F)cc2c(=O)c(C(=O)O)cn(C3CC3)c12` as the compound, how does the Potency read?
Answer: Its Potency is 14.8 µM (active).

Question: With `CCCCOc1ccc(C(=O)Nc2ccc(F)cc2F)cc1` as the compound, how does the viability read?
Answer: The viability was 103%.

Question: With `COc1ccc(Cc2nccc3cc(OC)c(OC)cc23)cc1OC` as the compound, how does the Potency read?
Answer: The Potency was 11.8 µM (active).

Question: For `NS(=O)(=O)c1cccc2c1C(=O)c1cccc(O)c1C2=O`, which Potency is on record?
Answer: The Potency was 2.95 µM (active).

Question: For `COc1ccc(-c2c(-c3ccc(O)cc3O)n[nH]c2C)cc1`, which viability is on record?
Answer: The viability was 84%.

Question: With `CS(=O)(=O)c1cccc(CNc2nc(Nc3ccc4c(c3)CCC(=O)N4)ncc2C(F)(F)F)c1` as the compound, how does the Potency read?
Answer: The Potency was 16.6 µM (active).

Question: For `Nc1ncnc2ccccc12`, which viability is on record?
Answer: Its viability is 115%.

Question: For `Cc1cnc(Nc2ccc(F)cc2Cl)nc1-c1c[nH]c(C(=O)N[C@H](CO)c2cccc(Cl)c2)c1`, which Potency is on record?
Answer: The Potency was 23.5 µM (active).

Question: For `COc1cc(C[C@@H](CO)[C@H](CO)Cc2ccc(O)c(OC)c2)ccc1O`, which viability is on record?
Answer: The viability was 120%.

Question: With `CC(=O)OC[C@@H]1O[C@@H](n2ccc(=O)[nH]c2=O)[C@H](OC(C)=O)[C@H]1OC(C)=O` as the compound, how does the viability read?
Answer: The viability was 108%.

Question: With `CC#CCn1c(N2CCC[C@@H](N)C2)nc2c1c(=O)n(Cc1nc(C)c3ccccc3n1)c(=O)n2C` as the compound, how does the viability read?
Answer: The viability was 113%.

Question: Which viability does the source give for `Cc1cc(NC(=O)Nc2ccc(N(C)C)cc2)c2cc(F)cc(F)c2n1` here?
Answer: The viability was 94.3%.

Question: Which Potency does the source give for `Nc1ccc(-c2ccc3ncc4ccc(=O)n(-c5cccc(C(F)(F)F)c5)c4c3c2)cn1` here?
Answer: The Potency was 0.105 µM (active).

Question: For `CCOc1cc2c(c(F)c1OCC)C(=N)N(CC(=O)c1cc(N3CCOCC3)c(OC)c(C(C)(C)C)c1)C2`, which Potency is on record?
Answer: Its Potency is 16.6 µM (active).

Question: With `CCCNCC(O)COc1ccccc1C(=O)CCc1ccccc1` (stereo not given) as the compound, how does the viability read?
Answer: Its viability is 84.2%.

Question: Which viability does the source give for `Cc1ncc([N+](=O)[O-])n1CC(C)O` (stereo not given) here?
Answer: The viability was 124%.

Question: With `O=C(Nc1ccc(-c2ccnc(Nc3ccc(N4CCOCC4)cc3)n2)cc1)C1CCCN1` (stereo not given) as the compound, how does the Potency read?
Answer: Its Potency is 9.34 µM (active).

Question: With `O=C(Nc1c(Cl)cncc1Cl)c1ccc(OC(F)F)c(OCC2CC2)c1` as the compound, how does the viability read?
Answer: The viability was 98.8%.

Question: With `NS(=O)(=O)c1cc2c(cc1Cl)NCNS2(=O)=O` as the compound, how does the viability read?
Answer: Its viability is 107%.

Question: For `Cc1nnc(NS(=O)(=O)c2ccc(N)cc2)s1`, which viability is on record?
Answer: Its viability is 113%.

Question: With `CCCCCCCCCCCCCCCC(=O)O[C@H]1[C@@H](O)[C@@H](O)[C@@H]([C@H](NC(=O)[C@@H]2C[C@@H](CCC)CN2C)[C@H](C)Cl)O[C@@H]1SC` as the compound, how does the viability read?
Answer: Its viability is 108%.

Question: With `O=C1CCC[C@@H]2[C@H]3CCC[N+]4([O-])CCC[C@@H](CN12)[C@@H]34` (stereo not given in full) as the compound, how does the viability read?
Answer: Its viability is 118%.

Question: For `COc1ccc(-c2ccc3cc(C(=O)O)ccc3c2)cc1C12CC3CC(CC(C3)C1)C2`, which viability is on record?
Answer: Its viability is 111%.

Question: With `CN1CCCN=C1/C=C/c1cccs1` as the compound, how does the viability read?
Answer: Its viability is 73.8%.

Question: With `Nc1cc(C(Cl)=C(Cl)Cl)c(S(N)(=O)=O)cc1S(N)(=O)=O` as the compound, how does the viability read?
Answer: Its viability is 111%.

Question: Which viability does the source give for `CC(C)CC(=O)N[C@H](C(=O)N[C@H](C(=O)N[C@@H](CC(C)C)[C@@H](O)CC(=O)N[C@@H](C)C(=O)N[C@@H](CC(C)C)[C@@H](O)CC(=O)O)C(C)C)C(C)C` (Isovaleryl-VV[Sta]A[Sta]-OH) here?
Answer: The viability was 117%.

Question: With `O=C(NC1CCOCC1)c1ccc(-c2cc(-c3cn[nH]c3-c3ccccn3)ccn2)cc1` as the compound, how does the viability read?
Answer: The viability was 101%.

Question: For `Cc1[nH]c2ccc(F)cc2c1-c1nc2c3cccnc3c3ncccc3c2[nH]1`, which Potency is on record?
Answer: Its Potency is 2.7 µM (active).

Question: For `CN1CCC(=C2c3ccccc3C=Cc3ccccc32)CC1`, which Potency is on record?
Answer: The Potency was 13.2 µM (active).

Question: Which viability does the source give for `O=C(O)CCNC(=O)c1ccc(N=Nc2ccc(O)c(C(=O)O)c2)cc1` here?
Answer: The viability was 118%.

Question: For `OC(c1cc(C(F)(F)F)nc2c(C(F)(F)F)cccc12)C1CCCCN1` (stereo not given), which Potency is on record?
Answer: The Potency was 26.3 µM (active).

Question: Which viability does the source give for `CC1(C)[C@@H](O)CC[C@]2(C)[C@H]3C(=O)C=C4[C@@H]5C[C@@](C)(C(=O)O)CC[C@]5(C)CC[C@@]4(C)[C@]3(C)CC[C@@H]12` here?
Answer: Its viability is 112%.

Question: With `Cc1ccc(C(C)(O)c2nc3ccccc3s2)c(C)c1` (stereo not given) as the compound, how does the Potency read?
Answer: The Potency was 13.2 µM (active).

Question: Which Potency does the source give for `COc1cc(C)c(Sc2cnc(NC(=O)c3ccc(CNC(C)C(C)(C)C)cc3)s2)cc1C(=O)N1CCN(C(C)=O)CC1` (stereo not given) here?
Answer: Its Potency is 23.5 µM (active).

Question: For `c1coc(CNc2ncnc3nc[nH]c23)c1`, which viability is on record?
Answer: Its viability is 107%.
